This note sets out measurements from PubChem BioAssay AID651725 (National Center for Advancing Translational Sciences (NCATS), 2012).

Out of some 360,000 compounds screened, about 2,000 (0.56%) were called active. Inconclusive results (about 2%) are left out. Rule as the data show it: active = activity change below about -65%; inconclusive = mostly about -30% to -63%; inactive = weaker than that. The entries come from a sample that favours actives as a whole.
% is scaled to controls: 0 for no effect and ±100 for the full control effect.

Homeobox protein SIX1 (Homo sapiens) + Protein phosphatase EYA2 (Homo sapiens), sequence (O00167 whole entry, looked up): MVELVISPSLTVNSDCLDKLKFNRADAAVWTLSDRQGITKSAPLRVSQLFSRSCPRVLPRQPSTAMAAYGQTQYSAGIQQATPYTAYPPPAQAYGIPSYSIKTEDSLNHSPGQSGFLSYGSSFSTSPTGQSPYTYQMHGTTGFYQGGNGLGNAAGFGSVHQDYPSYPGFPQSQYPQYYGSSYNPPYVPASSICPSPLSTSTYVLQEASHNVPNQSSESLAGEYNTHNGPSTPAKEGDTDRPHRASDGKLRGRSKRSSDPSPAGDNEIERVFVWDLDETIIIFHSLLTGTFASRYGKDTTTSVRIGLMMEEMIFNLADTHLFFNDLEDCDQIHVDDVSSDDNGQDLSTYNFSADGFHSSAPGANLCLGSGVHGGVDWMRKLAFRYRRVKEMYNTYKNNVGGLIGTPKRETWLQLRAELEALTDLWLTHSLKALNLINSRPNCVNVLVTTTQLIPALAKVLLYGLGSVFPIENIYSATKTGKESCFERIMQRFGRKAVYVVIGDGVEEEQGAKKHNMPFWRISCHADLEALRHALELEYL
Homeobox protein SIX1 (Homo sapiens) + Protein phosphatase EYA2 (Homo sapiens), sequence (Q15475 whole entry, looked up): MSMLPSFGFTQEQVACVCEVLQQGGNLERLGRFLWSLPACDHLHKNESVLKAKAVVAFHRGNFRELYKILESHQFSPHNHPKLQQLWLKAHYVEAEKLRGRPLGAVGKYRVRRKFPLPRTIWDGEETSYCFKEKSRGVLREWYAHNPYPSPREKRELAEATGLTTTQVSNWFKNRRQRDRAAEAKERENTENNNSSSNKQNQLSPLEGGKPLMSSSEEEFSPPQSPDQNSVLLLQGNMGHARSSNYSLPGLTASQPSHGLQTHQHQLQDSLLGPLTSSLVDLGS

This assay has as its target Homeobox protein SIX1 (Homo sapiens) + Protein phosphatase EYA2 (Homo sapiens) (UniProt Q15475+O00167). Briefly: qHTS Assay for Inhibitors of the Six1/Eya2 Interaction. The following applies: AlphaScreen GST-Six1/His-Eya2 binding, biochemical; hits give low values. Put shortly:
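AlphaScreen luminescence read after one hour at 37 °C in darkness. Pin-transferred compounds met GST-Six1 and His-Eya2 protein (5X stock 250 nM/500 nM) plus glutathione donor and Ni-chelate acceptor beads (5X, 50 ug/mL).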
For the molecule `CC(=O)C[C@@H]1OC[C@H](C)N1S(=O)(=O)c1ccc(C)cc1`, the activity change was -0.665% (inactive).

Consider `COC(=O)c1ccc(Nc2ncnc3sccc23)cc1`, for which the activity change was -1.71% (inactive).

With `Cc1ccc(-c2ccc(C3=CC(=O)CC(C)(C)C3=O)cc2)cc1`, the activity change is -1.02% (inactive).

Regarding `O=C(CCCO)N/N=C/c1cc(Br)ccc1O`, the activity change is -68.6% (active).

As for `Cc1c(NS(=O)(=O)c2ccc(NC3CCCC3)c([N+](=O)[O-])c2)c(=O)n(-c2ccccc2)n1C`, the activity change was -0.483% (inactive).

On to `CN(Cc1cn(Cc2ccc(C(F)(F)F)cc2)nn1)C1CN(Cc2cn(Cc3ccc(C(F)(F)F)cc3)nn2)S(=O)(=O)C1` (centres undefined), for which the activity change was 3.81% (inactive).

Take `Cc1cccc(NC(=O)c2cccc(S(=O)(=O)N3CCCC3)c2)n1`: the activity change was -10.7% (inactive).

In the case of `O=C(Oc1ccc(F)cc1)N1CCOCC1`, the activity change was -1.89% (inactive).

As to `Cc1nc2c(OCc3ccc(Cl)cc3Cl)cccn2c1N(C)CC1CC1`, the activity change is -5.16% (inactive).

For `CCCCNS(=O)(=O)c1ccc2nc(SCC(=O)Nc3cc(C)cc(C)c3)[nH]c2c1`, the activity change is -4.15% (inactive).

Consider `Cc1cc(=O)[nH]c(N/N=C/c2c(C)nn(-c3ccccc3Cl)c2Cl)n1`, for which the activity change is 1.43% (inactive).

For the molecule `COC(=O)C[C@@H]1C=C[C@@H](NS(=O)(=O)c2cccc(OC)c2)[C@@H](CO)O1`, the activity change was -2.42% (inactive).

As to `Nc1nnnn1/N=C/c1cc([N+](=O)[O-])ccc1O`, the activity change was -65.9% (active).

For the molecule `Cc1c(NC(=O)CSc2nnc(-c3cccnc3)n2N)c(=O)n(-c2ccccc2)n1C`, the activity change was 10.2% (inactive).

On to `Cn1c(N)c(C(=O)COC(=O)COc2ccc(Cl)cc2)c(=O)n(C)c1=O`, for which the activity change is -10.5% (inactive).

For `CCOC(=O)c1c(C)oc2cc(Br)c(OCC(N)=O)cc12`, the activity change is 5.69% (inactive).

For the molecule `O=c1[nH]c2ccccc2n2c(-c3ccccc3)nnc12`, the activity change is -65.3% (active).

Regarding `CC1(C(=O)NCc2ccccc2)CSCC(=O)N1CCCN1CCOCC1` (centres undefined), the activity change was -1.18% (inactive).

With `Cc1cc(Br)cn2c(Cc3ccccc3C(F)(F)F)c(C3CCCCC3)nc12`, the activity change was 11.6% (inactive).

As to `COc1cc(/C=N/NC(=O)c2cccnc2)ccc1OC(=O)c1cccc(Br)c1`, the activity change is -6.91% (inactive).

`COc1ccc(-n2c(O)c(C=NCC(c3ccco3)N3CCCC3)c3ccccc3c2=O)cc1OC` (centres undefined): the activity change was -13% (inactive).

Regarding `O=C(COc1ccccc1F)Nc1nc(-c2ccccn2)cs1`, the activity change is -84.1% (active).

For the molecule `Cc1cccc(C)c1NC(=O)CN1CCN(c2ccc(F)cc2)CC1`, the activity change was -0.798% (inactive).

Consider `Cc1ccc(-c2cnc(C(O)c3cccc(C)c3C)[nH]2)cc1` (centres undefined), for which the activity change was -9.73% (inactive).

Take `O=C(O)c1ccc2c3c(cccc13)C(=O)N(OS(=O)(=O)c1ccccc1)C2=O`: the activity change is -77.1% (active).

Take `CCN(CC)C(=O)CSc1nc2ccccc2o1`: the activity change was 6.18% (inactive).

As to `Cc1ccc2c(c1)c1ncnc(N3CCc4ccccc4C3)c1n2C`, the activity change is -7.75% (inactive).

`Cc1ccc(Cn2cc(CN3CC(N4CCN(C)CC4)CS3(=O)=O)nn2)cc1` (centres undefined): the activity change was 2.69% (inactive).

For `COC(=O)[C@]12CCCCC=C1N(Cc1ccc3c(c1)OCO3)C(=O)[C@H](CC(=O)NCc1cccs1)C2`, the activity change is -7.98% (inactive).

As to `COc1ccc(Cc2nnc(N/N=C/c3ccccc3O)[nH]c2=O)cc1OC`, the activity change was -85.7% (active).

On to `CC(=O)C[C@@H]1OC[C@H](CO)N1S(=O)(=O)c1ccc(C)cc1`, for which the activity change is 7.41% (inactive).

On to `COC(=O)[C@]12CCCCC=C1N(Cc1ccco1)C(=O)[C@H](CC(=O)NCC1CCCCC1)C2`, for which the activity change was 4.18% (inactive).

Consider `O=C(C(=O)N1CCN(c2ccccc2)CC1)c1ccc2c(c1)OCO2`, for which the activity change was 9.9% (inactive).

Consider `COc1ccc(NC(=O)CCC(=O)Nc2cc(OC)c(NC(=O)c3ccco3)cc2OC)c(OC)c1`, for which the activity change is -72.1% (active).

Regarding `CO[C@@H]1CN(C)C(=O)c2cc(NC(=O)Nc3cc(F)ccc3F)ccc2OC[C@H](C)N(C(=O)c2ccccn2)C[C@@H]1C`, the activity change is -5.82% (inactive).

For the molecule `CCN(CC)c1ccc(/C=N/NC(=O)c2cnccn2)c(O)c1`, the activity change was -91.7% (active).

On to `CCc1c(-c2ccc(F)cc2)ncn1Cc1cccc(-c2ccccc2)c1`, for which the activity change is -29.6% (inactive).

`Cc1c(C=O)n(C)n(-c2ccccc2)c1=O`: the activity change is 15.7% (inactive).

As to `COC(=O)C1=C(C)NC(=O)/C1=C/c1ccc(CNS(=O)(=O)c2ccc(C)cc2)o1`, the activity change was -8.38% (inactive).

With `O=C(C(NS(=O)(=O)c1cccc2nsnc12)c1ccccc1)N1CCN(c2ccccc2)CC1` (centres undefined), the activity change is -0.046% (inactive).

Consider `CCOC(=O)c1sc(/N=C/C2=C(O)CC(C)(C)CC2=O)c(C(=O)OCC)c1C`, for which the activity change was -0.173% (inactive).

For the molecule `CCNC(=S)N1CCN(c2ncccn2)CC1`, the activity change is 1.47% (inactive).

With `Cc1ccc(S(=O)(=O)N2CCC(N3CCCCCC3)CC2)cc1`, the activity change was -10.2% (inactive).

Turning to `Oc1ccc2nc(Cc3ccccc3)[nH]c2c1`, the activity change is -2.17% (inactive).

Regarding `COc1ccc(S(=O)(=O)N[C@@H]2C=C[C@@H](CC(=O)N3CCc4ccccc4C3)O[C@@H]2CO)cc1`, the activity change was -3.17% (inactive).

Consider `COc1ccc(C(=O)C(OP(=O)(OC)OC)c2ccccc2OC)cc1` (centres undefined), for which the activity change is 2.49% (inactive).

As to `CNc1ccc(NC(C)=O)cc1[N+](=O)[O-]`, the activity change was -0.656% (inactive).

For `Cn1c(=O)c2c(nc(N/N=C/c3cccs3)n2Cc2ccc(Br)cc2)n(C)c1=O`, the activity change is 29.6% (inactive).

In the case of `O=C(N/N=C/c1ccccc1O)/C(=C/c1ccccc1)CCO`, the activity change is -80.4% (active).

Consider `Oc1ccc(Br)cc1/C=N/Nc1ccccn1`, for which the activity change was -77.2% (active).

Turning to `O=S(=O)(NCCOc1cccc2cccnc12)c1ccc(F)cc1`, the activity change was 6.83% (inactive).

On to `NCCCCCC(=O)N/N=C/c1ccc2nccnc2c1`, for which the activity change is 4.58% (inactive).

With `Nc1nonc1-n1nnc(C(=O)N/N=C/c2ccccc2O)c1CN1CCCC1`, the activity change was -91.1% (active).

Consider `CC(C)CN1C(=O)CN(S(C)(=O)=O)CC1(C)C(=O)NCc1ccccc1` (centres undefined), for which the activity change is 5.67% (inactive).

With `N#Cc1ccc(OCC(=O)Nc2nc(-c3ccccn3)cs2)cc1`, the activity change was -90% (active).

On to `Nc1nc2ncccn2c1-c1ccccc1`, for which the activity change was 3.63% (inactive).

As to `Nc1ccc2nc3c(=O)[nH]c(=S)[nH]c3nc2c1`, the activity change is -79.3% (active).

As to `O=C(Nc1cccnc1)c1cc2cc(Br)ccc2oc1=O`, the activity change was 17.5% (inactive).

For the molecule `Cc1ccc(Nc2ncnc3c2cnn3C)c(C)c1`, the activity change was 8.85% (inactive).

In the case of `C=C(C)CNC(=S)N/N=C/c1ccccc1OCC(=O)O`, the activity change is 0.44% (inactive).

On to `Cc1cc([N+](=O)[O-])c(=O)[nH]c1C`, for which the activity change is 4.44% (inactive).

With `O=C(N/N=C/c1cc([N+](=O)[O-])ccc1O)/C(=C\c1cccs1)NC(=O)c1ccccc1`, the activity change was -90.3% (active).

On to `O=C(NCCN1CCOCC1)Nc1cccc(Cl)c1`, for which the activity change is 3.67% (inactive).

For the molecule `CC(C)(C)OC(=O)NCCCCCNC(=O)c1nc[nH]c1C(=O)NCc1ccccc1`, the activity change was -0.665% (inactive).

On to `COCCNC(=O)CSc1nc(N)c(NC(=O)c2ccco2)c(=O)[nH]1`, for which the activity change was 2.42% (inactive).

In the case of `O=C(Oc1ccc(C(=S)N2CCOCC2)cc1)c1ccc(F)cc1`, the activity change was -91.7% (active).

For `COC(=O)C[C@H]1C=C[C@@H](NS(=O)(=O)c2ccc(C)cc2)[C@@H](CO)O1`, the activity change was -7.03% (inactive).

As for `O=[N+]([O-])c1ccc(N/N=C2/CCCCC2c2ccccn2)c([N+](=O)[O-])c1` (centres undefined), the activity change is -4.9% (inactive).

Regarding `COc1ccc(C(C(=O)Nc2c(C)cccc2C)N2CCN(c3ccc(C)cc3)CC2)cc1` (centres undefined), the activity change is -4.54% (inactive).

Regarding `CC(C)(C)Nc1nc(-c2ccccn2)nc2ccccc12`, the activity change is -89.4% (active).

For the molecule `COc1ccc(COC[C@H](CC(C)C)N2CCN(C(=O)c3cccc(C(F)(F)F)c3)CCC2=O)cc1`, the activity change was 9.97% (inactive).

Turning to `CCN(CC(=O)NC1CCS(=O)(=O)C1)c1nc(-c2cccnc2)nc2ccccc12` (centres undefined), the activity change is 5.63% (inactive).

For the molecule `Cc1nn(Cc2ccccc2Cl)c(C)c1NC(=O)Cn1nc([N+](=O)[O-])c(Cl)c1C`, the activity change is -0.78% (inactive).

Regarding `Cc1cccc(NS(=O)(=O)c2ccc(C)c(C(=O)NCc3cccnc3)c2)c1`, the activity change is -0.175% (inactive).

For `CCOC(=O)[C@]12CCCC=C1N(CCC1=CCCCC1)C(=O)[C@H](CC(=O)NCCCCc1ccccc1)C2`, the activity change is -0.886% (inactive).

As to `Cc1ccc(CNC(=O)CCCNC(=O)c2ccc(Cl)cc2)n1C`, the activity change was -7.14% (inactive).

As for `CCC(C)CN1C(=O)CSCC1(C)C(=O)NCc1ccccc1` (centres undefined), the activity change was 7.26% (inactive).

For the molecule `O=C(NCCCc1ccccc1)C(=O)NCC1OCCN1S(=O)(=O)c1ccccc1` (centres undefined), the activity change is 5.49% (inactive).

`COc1ccc(/C=N/Nc2ncnc3sc4c(c23)CCCC4)cc1O`: the activity change was -78.1% (active).

Turning to `COC(=O)c1ccc2nc(-c3ccccc3)c(Cc3ccc(OC)cc3C)n2c1`, the activity change was 0.0747% (inactive).

For the molecule `Cc1c(NC(=O)CSc2nnnn2-c2ccc(C(=O)O)cc2)c(=O)n(-c2ccccc2)n1C`, the activity change was 5.09% (inactive).

As to `Cc1ccc2cccc([N+](=O)[O-])c2n1`, the activity change was -20.1% (inactive).

Turning to `COc1cccc(-c2ccc3c(c2)S(=O)(=O)c2cccc(C(=O)O)c2C3=O)c1OC`, the activity change is -5.18% (inactive).

In the case of `CCC(C)C(CO)NC(=O)/C=C/[C@H]1O[C@@H](n2cnc3c(NC(=O)c4ccccc4)ncnc32)[C@H](O)[C@@H]1O` (some centres undefined), the activity change is -67.4% (active).

In the case of `O=C1NC[C@@H](CCCCN2CCN(CCc3ccc(O)cc3)C(=O)C2=O)N(CC2CCCCC2)C1=O`, the activity change was 3.55% (inactive).

`COC(=O)[C@]12CCCCC=C1N(CCC1=CCCCC1)C(=O)[C@H](CC(=O)NCC1CCCCC1)C2`: the activity change is -2.3% (inactive).

In the case of `COc1ccc(NC(=O)C2(C)Cc3c(-c4cccc(NC(C)=O)c4)ccnc3O2)cc1OC` (centres undefined), the activity change is -4.36% (inactive).

With `Cc1cc(C)n2c(Nc3c(C)cccc3C)c(CCc3ccccc3)nc2n1`, the activity change is -0.972% (inactive).

For `O=C(NCc1ccccn1)c1cnc2sccn2c1=O`, the activity change was -1.07% (inactive).
